In PubChem BioAssay (Tox21) one finds Potency, outcome and activation data, which are given here for 22 compounds.

Structures are written as SMILES. Where “and” joins values, the source holds several entries; their conditions need not be identical. Equal values may be shown once. Unmarked numbers belong to inactive results. Calls of active or inactive are those of the source. Unless noted, calls follow the shape of the dose curve; as a rule, active = well fitted curve in the direction sought with a large enough effect in the repeat runs; inconclusive = weak or mixed curves; inactive = no such curve, though single readings can be large; an effect the other way counts as inactive or inconclusive.

The nature of assay [1]: qHTS assay to identify small molecule antagonists of the thyroid receptor (TR) signaling pathway (AID 743065). Also: nearly all actives have a fitted effect of over 55% in size. Also: potency is read from the fitted curve at half-maximal effect. An outline of the steps: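 GH3.TRE-Luc rat pituitary cells carrying two TR response elements driving luciferase were plated for 4 h, given compound plus 1 nM T3 (final), and incubated 23.5 h at 37 C. ONE-Glo luminescence measured reporter inhibition; CellTiter-Fluor fluorescence tracked cytotoxicity.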

The test system of assay [2] is thyroid hormone receptor (rat, GH3 cells). As to the kind of experiment: qHTS assay to identify small molecule agonists of the thyroid receptor (TR) signaling pathway (AID 743066; calls by dose curve). Background: Quantitative high-throughput screening tests each substance at several concentrations.
The target in assay [3] is Estrogen receptor (Homo sapiens) (UniProt P03372). As to the kind of experiment: qHTS assay to identify small molecule antagonists of the estrogen receptor alpha (ER-alpha) signaling pathway (AID 743069; active = well fitted curve in the direction sought with a large enough effect in the signal ratio in the repeat runs, not every such curve was filed as active; inconclusive = weak or mixed curves, or effect the other way; inactive = no such curve, though single readings can be large or run the other way; the % refers to the signal ratio; also: potency is read from the fitted curve at half-maximal effect). The method in brief:
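Estradiol-stimulated ER-alpha-UAS-bla HEK293 cells, 18 hr compound exposure at 37C. LiveBLAzer B/G substrate, 2 hr RT, fluorescence read.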

A short description of assay [4]: qHTS assay to identify small molecule antagonists of the estrogen receptor alpha (ER-alpha) signaling pathway - cell viability counter screen (AID 743074; calls by dose curve;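 also: HEK293 cells carrying ER-alpha-UAS-bla reporter stimulated with 17beta-estradiol; nearly all actives have a fitted effect of over 45% in size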).
Assay [5] concerns the target Estrogen receptor (Homo sapiens) (UniProt P03372). As to the kind of experiment: qHTS assay to identify small molecule agonists of the estrogen receptor alpha (ER-alpha) signaling pathway (AID 743075; calls by dose curve;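 also: HEK293 GripTite cells with ER-alpha and UAS-driven beta-lactamase reporter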; also: potency is read from the fitted curve at half-maximal effect).
For assay [6] the target is unchanged. As to the kind of experiment: qHTS assay to identify small molecule agonists of the estrogen receptor alpha (ER-alpha) signaling pathway using the BG1 cell line (AID 743079). Also: nearly all actives have a fitted effect of over 20% in size. Also: potency is read from the fitted curve at half-maximal effect. As to conditions: BG1Luc4E2 cells, ERE-luciferase agonist, 22 h.
Assay [7] in a line: qHTS assay to identify small molecule antagonists of the estrogen receptor alpha (ER-alpha) signaling pathway using the BG1 cell line (AID 743080; calls by dose curve;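 also: BG1 cells stimulated with 17beta-estradiol alongside compound; nearly all actives have a fitted effect of over 25% in size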; also: potency is read from the fitted curve at half-maximal effect). The method in brief:
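BG1-Luc-4E2 cells (endogenous full-length ER-alpha, stable 4×ERE-luciferase) were starved 5 days in phenol-red-free medium with 10% charcoal-stripped FBS, plated 24 h, then given compound plus 17beta-estradiol for 21.5 h at 37 C; ONE-Glo luminescence read after 30 min.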

Assay [8] is described as follows: qHTS assay to identify small molecule antagonists of the estrogen receptor alpha (ER-alpha) signaling pathway using the BG1 cell line - cell viability counter screen (AID 743081).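 Also: compound given together with 17beta-estradiol as the ER stimulus; nearly all actives have a fitted effect of over 45% in size.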 Also: potency is read from the fitted curve at half-maximal effect.
A further assay deals with Aromatase (Homo sapiens) (UniProt P11511). Kind of assay: qHTS assay to identify aromatase inhibitors (AID 743083). Also: nearly all actives have a fitted effect of over 55% in size. Also: potency is read from the fitted curve at half-maximal effect.
The nature of assay [9]: qHTS assay to identify aromatase inhibitors - cell viability counter screen (AID 743084).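 Also: cells stimulated with testosterone during compound exposure; nearly all actives have a fitted effect of over 55% in size.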 Also: potency is read from the fitted curve at half-maximal effect.
% is scaled to controls: 0 for no effect and ±100 for the full control effect.

Estrogen receptor (Homo sapiens), sequence (P03372 whole entry, looked up): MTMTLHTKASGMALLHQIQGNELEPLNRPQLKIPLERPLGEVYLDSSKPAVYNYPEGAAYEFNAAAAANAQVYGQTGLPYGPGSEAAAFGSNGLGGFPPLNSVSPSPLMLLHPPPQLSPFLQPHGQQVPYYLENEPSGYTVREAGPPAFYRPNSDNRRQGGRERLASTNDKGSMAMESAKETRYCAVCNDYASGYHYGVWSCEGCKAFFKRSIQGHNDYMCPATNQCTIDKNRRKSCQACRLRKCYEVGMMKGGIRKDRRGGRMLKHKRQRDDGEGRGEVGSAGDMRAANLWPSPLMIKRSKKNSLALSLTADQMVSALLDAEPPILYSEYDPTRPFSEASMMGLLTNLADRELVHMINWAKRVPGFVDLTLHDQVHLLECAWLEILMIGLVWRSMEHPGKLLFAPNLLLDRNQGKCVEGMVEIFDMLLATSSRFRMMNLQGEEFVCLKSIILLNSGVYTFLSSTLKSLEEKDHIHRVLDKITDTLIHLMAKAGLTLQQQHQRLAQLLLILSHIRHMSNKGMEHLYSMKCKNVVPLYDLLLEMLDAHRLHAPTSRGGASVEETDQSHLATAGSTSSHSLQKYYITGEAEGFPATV
Aromatase (Homo sapiens), sequence (P11511 whole entry, looked up): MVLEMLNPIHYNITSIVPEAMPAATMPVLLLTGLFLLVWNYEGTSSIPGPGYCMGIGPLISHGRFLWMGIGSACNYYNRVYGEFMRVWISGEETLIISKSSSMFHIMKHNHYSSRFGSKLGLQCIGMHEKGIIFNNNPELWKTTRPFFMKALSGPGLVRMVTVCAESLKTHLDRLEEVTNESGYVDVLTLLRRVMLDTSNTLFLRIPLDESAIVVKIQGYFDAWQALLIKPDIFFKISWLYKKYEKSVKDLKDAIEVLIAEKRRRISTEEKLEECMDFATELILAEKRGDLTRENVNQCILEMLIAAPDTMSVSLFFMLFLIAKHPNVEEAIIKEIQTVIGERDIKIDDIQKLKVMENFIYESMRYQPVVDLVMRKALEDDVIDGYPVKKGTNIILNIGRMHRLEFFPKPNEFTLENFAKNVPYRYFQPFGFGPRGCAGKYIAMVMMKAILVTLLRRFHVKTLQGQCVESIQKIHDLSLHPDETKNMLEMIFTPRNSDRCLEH

`C[N+](=O)[O-]`: the Potency entry in [1], in assay [2], in assay [3], in assay [5], in [7] and in assay [8] was “inactive” each time. Also, the Potency entry (in the assay with Aromatase (Homo sapiens); in [9]) was “inactive” in each case. For the same compound, the result in [4] was inactive. For the same compound, the activation in assay [6] (at 70.3 µM (top of the series)) is 0.916%.
`COC(=O)c1ccccc1S(=O)(=O)NC(=O)N(C)c1nc(C)nc(OC)n1`: the Potency result in assay [1], in assay [2], in [3], in assay [5], in assay [7] and in assay [8] was “inactive” in each case. Also, the Potency entry (in the assay with Aromatase (Homo sapiens); in assay [9]) was “inactive” in each case. Moreover, the outcome in [4] was inactive.
As to `O=C(N[C@H]1CN2CCC1CC2)c1cc2ccoc2cn1`, the Potency entry in [1], in assay [2], in [3], in assay [5], in assay [7] and in assay [8] was “inactive” in each case. The Potency entry (with Aromatase (Homo sapiens); in assay [9]) was “inactive” each time. For the same compound, the call in assay [4] was inactive. Further, in [6] (at 70.3 µM (top of the series)), the activation is -3.48%.
In the case of `O=[N+]([O-])c1cccc2cccnc12`, the Potency entry in [1], in assay [2], in assay [3], in assay [5], in assay [7] and in assay [8] was “inactive” throughout. The Potency entry (with Aromatase (Homo sapiens); in assay [9]) was “inactive” in each case. In addition, in assay [4], the call was inactive. Also, the activation in assay [6] (at 95 µM (top of the series)) is -10.4%.
`CCCCc1ccc(O)cc1`: the Potency entry in assay [1], in [2], in [3], in assay [5], in assay [7] and in assay [8] was “inactive” in each case. Moreover, in [9], the Potency result was “inactive”. Besides, the result in [4] was inactive. In assay [6] (at 70.3 µM (top of the series)), the activation is 12.6%.
In the case of `O=C(NCO)NCO`, the Potency entry (in assay [1]; in assay [2]; in assay [5]; in assay [7]; in assay [8]; in the assay with Aromatase (Homo sapiens)) was “inactive” in each case. The result in [4] was inactive. For the same compound, in assay [6] (at 95 µM (top of the series)), the activation was 2.29%.
Regarding `CCC(C)n1c(=O)[nH]c(C)c(Br)c1=O` (stereo not drawn), the Potency entry in [1], in assay [2], in assay [3], in assay [5], in [7] and in [8] was “inactive” in each case. In addition, the Potency entry (with Aromatase (Homo sapiens); in assay [9]) was “inactive” throughout. In addition, the compound was called inactive in [4]. The activation in assay [6] (at 70.3 µM (top of the series)) was 1.5%.
Regarding `Nc1c(Br)cc([N+](=O)[O-])cc1[N+](=O)[O-]`, the Potency in assay [1] was 61.8 µM (active); in assay [8] it was 31 µM (active). The Potency result (in [2]; in assay [3]; in [5]; in assay [7]; with Aromatase (Homo sapiens)) was “inactive” throughout. The outcome in [4] was inactive.
For the compound `COc1cccc2c1cc([N+](=O)[O-])c1c(C(=O)O)cc3c(c12)OCO3`, the Potency is 2.73 µM (active) in assay [1]; 21.9 µM [inconclusive] (active) in assay [3]; 61.1 µM (active) in assay [8]; 10.9 µM (active) with Aromatase (Homo sapiens); 24.3 µM (active) in assay [9]. In addition, the Potency entry in assay [2] and in assay [5] was “inactive” each time.
In the case of `CNC(=O)Oc1ccccc1C1OCCO1`, the Potency entry in assay [1], in [2], in assay [3], in assay [5], in assay [7] and in assay [8] was “inactive” throughout. The Potency entry (with Aromatase (Homo sapiens); in assay [9]) was “inactive” throughout. Also, the activation in assay [6] (at 70.3 µM (top of the series)) is -9.73%.
Turning to `CC1(C)CON(Cc2ccccc2Cl)C1=O`, the Potency entry in assay [1], in assay [2], in assay [3], in assay [5], in [7] and in [8] was “inactive” throughout. The Potency result (in the assay with Aromatase (Homo sapiens); in [9]) was “inactive” each time. The compound was called inactive in [4].
Turning to `CCSC(=O)N(CC)C1CCCCC1`, the Potency entry in [1], in [2], in assay [3], in [5], in assay [7] and in assay [8] was “inactive” throughout. For the same compound, the Potency result (with Aromatase (Homo sapiens); in assay [9]) was “inactive” throughout. For the same compound, in [4], the compound was called inactive.
As for `O=CNC(N1CCN(C(NC=O)C(Cl)(Cl)Cl)CC1)C(Cl)(Cl)Cl` (stereo not drawn), the Potency result in [1], in assay [2], in assay [3], in assay [5], in assay [7] and in assay [8] was “inactive” each time. For the same compound, the Potency result (with Aromatase (Homo sapiens); in assay [9]) was “inactive” in each case. The activation in [6] (at 70.3 µM (top of the series)) was -11.3%.
Regarding `Cc1ncsc1CCCl`, the Potency entry (in assay [1]; in [2]; in assay [3]; in assay [5]; in assay [7]; with Aromatase (Homo sapiens)) was “inactive” each time. Moreover, the Potency result in [9] was “inactive”. Also, in assay [4], the call was inactive. Besides, the activation in [6] (at 70.3 µM (top of the series)) is 1.72%.
In the case of `c1coc(-c2nc3ccccc3[nH]2)c1`, the Potency entry (in [1]; in [2]; in assay [3]; in assay [8]; with Aromatase (Homo sapiens); in assay [9]) was “inactive” throughout. In addition, the outcome in assay [4] was inactive. In assay [6], the Potency was 30.6 µM (active).
`COC(=O)C(c1ccccc1)C1CCCCN1` (stereo not drawn): the Potency entry in [1], in assay [2], in assay [3], in assay [5], in assay [7] and in assay [8] was “inactive” throughout. The Potency result (in the assay with Aromatase (Homo sapiens); in assay [9]) was “inactive” throughout. Also, in assay [4], the compound was called inactive. The activation in assay [6] (at 70.3 µM (top of the series)) was 2.44% and -6.09%.
Turning to `OC(c1ccc(F)cc1)(c1cncnc1)c1ccccc1Cl` (stereo not drawn), the Potency entry in assay [1], in [2], in assay [3], in assay [7], in assay [8] and in assay [9] was “inactive” each time. Moreover, in assay [4], the result was inactive. In addition, in assay [5], the Potency is 49 µM [activator] (active).
Take `CC1=C(C(=O)Nc2ccccc2)S(=O)(=O)CCO1`: the Potency in [1] was 27.3 µM (active); in assay [7], 76.9 µM (active); in the assay with Aromatase (Homo sapiens) it was 48.5 µM (active); in assay [9] it was 30.6 µM (active). In addition, the Potency result in assay [2], in assay [3], in assay [5] and in [8] was “inactive” in each case. Moreover, in assay [4], the result was inactive.
In the case of `O=C(O)c1cccc(Cl)c1`, the Potency entry in [1], in assay [2], in assay [3], in assay [5], in assay [7] and in assay [8] was “inactive” throughout. The Potency entry (with Aromatase (Homo sapiens); in assay [9]) was “inactive” throughout. The result in assay [4] was inactive. The activation in [6] (at 70.3 µM (top of the series)) was 2.91%.
Take `NC(=O)c1cc([N+](=O)[O-])cc([N+](=O)[O-])c1`: the Potency result in assay [1], in [2], in [3], in assay [5], in assay [7] and in [8] was “inactive” throughout. For the same compound, the Potency result (with Aromatase (Homo sapiens); in assay [9]) was “inactive” throughout. Besides, the compound was classed as inactive in assay [4].
Take `O=C1OC(=O)C2C1C1(Cl)C(Cl)=C(Cl)C2(Cl)C1(Cl)Cl` (stereo not drawn): the Potency result in assay [1], in assay [2], in [3], in assay [5], in assay [7] and in assay [8] was “inactive” throughout. Also, the Potency result (with Aromatase (Homo sapiens); in assay [9]) was “inactive” in each case. Further, in assay [6] (at 95 µM (top of the series)), the activation is -12.2%.
On to `Nc1cc(Cl)ccc1O`, for which the Potency in assay [1] was 59.1 µM (active); in assay [7], 7.45 µM (active). Moreover, the Potency entry (in assay [2]; in assay [3]; in [5]; in [8]; with Aromatase (Homo sapiens); in assay [9]) was “inactive” in each case. Further, the activation in [6] (at 70.3 µM (top of the series)) is -2.11%.
